TROY NFkB inh – TROY signaling inhibition | Q293 LMP1-TROYcd NF-kB luciferase reporter, 4 h | inhibition, % at 10 µM | actives 0.98% (n = 360,000);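 active = compounds whose plate-normalised and pattern-corrected inhibition of the luciferase reporter signal at the single screening dose is 50% or more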
HSP90 inh – blocks HSP90-mediated luciferase refolding in reticulocyte lysate; inhibition, % at 5.6 µM; Rabbit reticulocyte lysate, luciferase refolding luminescence, 3 h; actives 0.91% (n = 290,000);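 active = inhibition above the screen-wide mean plus 3 SD, computed separately per campaign, cut at about 16% in these data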;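 also: inhibitors lower the luminescence because luciferase stays unfolded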
LGR2 antag – inhibitors of bursicon-induced Drosophila LGR2 receptor cAMP signaling; HEK293 LGR2, CRE-luciferase, bursicon-stimulated, 4 h; inhibition, % at 9.99 µM; actives 0.35% (n = 380,000); AID 720647;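 active = drop in luminescence signal, shown as inhibition above about 50% in the replicate tests, limit read from the data, passing the limit was not always enough; inconclusive = probably only some replicates passing the limit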;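 also: agonist challenge used bursicon conditioned medium at about half maximal strength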
TWEAK-Fn14 inh – inhibitors of TWEAK-Fn14 interaction signaling; actives 2% (n = 360,000); TWEAK-stimulated Fn14 reporter cells, luciferase luminescence, 8 h; inhibition, % at 10 µM; in the data active = inhibition above about 50%
Large screens that a line does not name were inactive. Only some compounds are listed: those with a hit (about 2.2% of all), similar ones and a draw of the others.

Cc1ccccc1CN1[C@@H](CC(C)C)COc2cc(Br)ccc2S1(=O)=O	none (no result: TROY NFkB inh, HSP90 inh, TWEAK-Fn14 inh)
O=C(NCc1ccco1)c1nc2c(nnn2Cc2ccccc2Cl)c(=O)[nH]1	TROY NFkB inh 85, LGR2 antag 93, TWEAK-Fn14 inh 85
CCc1nc2c(c(=O)[nH]1)C1(CCCC1)Cc1ccccc1-2	none (no result: LGR2 antag)
CC1(C)CC(=O)C2=C(C1)NC1=C(C(=O)c3ccccc31)C2c1ccccc1 (stereo unspecified)	TWEAK-Fn14 inh 64 (no result: LGR2 antag)
C[C@H](O)C#Cc1ccc2c(c1)O[C@H](CN(C)C(=O)c1ccccc1)[C@H](C)CN([C@@H](C)CO)S2(=O)=O	none (no result: TROY NFkB inh, HSP90 inh, TWEAK-Fn14 inh)
COC1=C(C)C(=O)C2=C(C1=O)C1C3CC4=C(C(=O)C(OC)=C(C)C4=O)C(CNC(=O)C(C)=O)N3C(C#N)C(C2)N1C (stereo unspecified)	TROY NFkB inh 63, LGR2 antag 97, TWEAK-Fn14 inh 100 (no result: HSP90 inh)
O=C(c1ccccc1)n1c(=S)nc2ccccn21	TROY NFkB inh 60, TWEAK-Fn14 inh 82 (no result: HSP90 inh, LGR2 antag)
O=C1/C(=C\c2cc(Br)cc(Br)c2O)SC(=S)N1Cc1ccccc1	none (no result: LGR2 antag)
CNC[C@H]1Oc2ccc(NS(=O)(=O)c3ccc(OC)cc3)cc2CC(=O)N([C@H](C)CO)C[C@@H]1C	none (no result: TROY NFkB inh, HSP90 inh, TWEAK-Fn14 inh)
CCc1c2c(nc3ccc(OC(=O)N4CCC(N5CCCCC5)CC4)cc13)-c1cc3c(c(=O)n1C2)COC(=O)[C@]3(O)CC	TROY NFkB inh 57, LGR2 antag inconclusive (no result: HSP90 inh)
COc1ccccc1NC(=O)N1CC(=O)N2[C@H](CO)[C@@H](c3ccc(C#Cc4ccc(F)cc4)cc3)[C@@H]2C1	none (no result: TROY NFkB inh, HSP90 inh, TWEAK-Fn14 inh)
CO[C@@H]1CN(C)C(=O)c2cc(NS(C)(=O)=O)ccc2OC[C@H](C)N(Cc2ccccn2)C[C@H]1C	none (no result: TROY NFkB inh, HSP90 inh, TWEAK-Fn14 inh)
CCCNC(=O)C[C@@H]1CC[C@@H]2[C@H](COc3ccc(NS(=O)(=O)c4ccccc4C)cc3C(=O)N2C)O1	none (no result: TROY NFkB inh, HSP90 inh, TWEAK-Fn14 inh)
Cc1ccnc(NC(=O)COc2ccccc2[N+](=O)[O-])c1	TWEAK-Fn14 inh 51
Cc1noc(C)c1S(=O)(=O)Nc1ccc2c(c1)C(=O)N([C@@H](C)CO)C[C@H](C)[C@@H](CN(C)S(C)(=O)=O)O2	none (no result: TROY NFkB inh, HSP90 inh, TWEAK-Fn14 inh)
COc1cccc(-c2ccc([C@H]3[C@@H](CO)N4C(=O)CN(C(=O)C5CCCC5)C[C@@H]34)cc2)c1	none (no result: TROY NFkB inh, HSP90 inh, TWEAK-Fn14 inh)
COc1ccc(NC(=O)N(C)C[C@H]2OCCCC[C@H](C)Oc3ccc(NC(=O)NC(C)C)cc3C(=O)N([C@@H](C)CO)C[C@H]2C)cc1	none (no result: TROY NFkB inh, HSP90 inh, TWEAK-Fn14 inh)
CO[C@@H]1CN(C)C(=O)c2ccc(NC(=O)C3CCC3)cc2OC[C@H](C)N(Cc2ccc(F)cc2)C[C@@H]1C	none (no result: TROY NFkB inh, HSP90 inh, TWEAK-Fn14 inh)
Cc1ccc(/C(N)=N/OC(=O)c2ccc(Cl)cc2Cl)cc1	TROY NFkB inh 60.6, TWEAK-Fn14 inh 79.3
CCCC(C)c1nnc(NC(=O)CCS(=O)(=O)c2ccccc2)s1 (stereo unspecified)	TWEAK-Fn14 inh 57
N#C/C(=C\C=C\c1ccccc1[N+](=O)[O-])C(=O)NCc1ccccc1	TWEAK-Fn14 inh 88
C[C@H]1CN([C@@H](C)CO)C(=O)c2cc(C#CC(C)(C)O)cnc2O[C@@H]1CN(C)C(=O)c1ccccc1F	none (no result: TROY NFkB inh, HSP90 inh, TWEAK-Fn14 inh)
CN(C)CC#Cc1ccc([C@@H]2[C@@H](CO)N3CCCCN(C(=O)NC4CCCC4)C[C@@H]23)cc1	none (no result: TROY NFkB inh, HSP90 inh, TWEAK-Fn14 inh)
O=C(O)CN1C(=O)/C(=C\c2cc(Br)ccc2OCc2ccccc2Cl)SC1=S	none
O=C1/C(=C\c2ccc(O)cc2)SC(=S)N1Cc1ccccc1	none
COc1ccc(COc2ccccc2C(=O)NCc2ccccc2)cc1F	TWEAK-Fn14 inh 69
CCN(CC)c1ccc2cc(C=O)c(=O)oc2c1	none (no result: LGR2 antag)
CCOc1ncccc1C(=O)NNC(=O)c1cccc(S(=O)(=O)N2CCOCC2)c1	TWEAK-Fn14 inh 97 (no result: HSP90 inh)
CO[C@H]1CN(C)C(=O)c2ccc(NC(=O)Nc3cc(F)ccc3F)cc2OC[C@H](C)NC[C@@H]1C	none (no result: TROY NFkB inh, HSP90 inh, TWEAK-Fn14 inh)
COCC(=O)N(C)C[C@H]1Oc2cc(C3=CCCC3)ccc2S(=O)(=O)N([C@H](C)CO)C[C@@H]1C	none (no result: TROY NFkB inh, HSP90 inh, TWEAK-Fn14 inh)
COc1cc2c(cc1OC)CN1CCc3cc(OC)c(OC)cc3C1C2 (stereo unspecified)	none (no result: HSP90 inh)
COc1ccc(Oc2ccc(/C=N/NC(=O)c3cccnc3)cc2[N+](=O)[O-])cc1	none (no result: LGR2 antag)
C=C1C(=O)CC2=C1[C@](Cc1ccc(F)cc1)(C(=O)OC)N(C(=O)c1ccccc1)C2	none (no result: HSP90 inh)
CN(Cc1ccccc1)C(=O)N[C@@H](Cc1ccccc1)C(=O)O	TWEAK-Fn14 inh 81 (no result: TROY NFkB inh, LGR2 antag)
N#CCSc1nc2ccccc2c2nc3ccccc3n12	TWEAK-Fn14 inh 57
C[C@H]1CN([C@@H](C)CO)C(=O)c2cccc(NC(=O)c3nc4ccccc4s3)c2O[C@@H]1CN(C)S(=O)(=O)c1ccc(F)cc1	none (no result: TROY NFkB inh, HSP90 inh, TWEAK-Fn14 inh)
CC(=O)N[C@H]1CC[C@@H](CCNC(=O)C2CCCCC2)O[C@@H]1CO	none (no result: TROY NFkB inh, HSP90 inh, TWEAK-Fn14 inh)
CCNC(=O)C[C@H]1CC[C@H]2[C@@H](COC[C@H](O)CN2C(=O)C2CC2)O1	none (no result: TROY NFkB inh, HSP90 inh, TWEAK-Fn14 inh)
O=C(CCCN1C(=O)/C(=C/c2ccccc2Cl)SC1=S)N1CCCC1	TWEAK-Fn14 inh 58
O=C(Cn1ncc(Cl)c(Cl)c1=O)NCC1CCCCC1	TWEAK-Fn14 inh 97 (no result: LGR2 antag)
Cc1ccc(/C=[N+](\[O-])c2ccc(N(C)C)cc2)c2nsnc12	TWEAK-Fn14 inh 56.7
Cn1c(C(=O)OCC(=O)NCc2cccs2)cc2sccc21	none
N#CCn1nnc(-c2ccc3c(c2)OCO3)n1	none (no result: LGR2 antag)
COc1ccccc1N/N=C/c1ccc2c(c1)OCO2	TWEAK-Fn14 inh 60.3 (no result: LGR2 antag)
C[C@@H]1CN([C@@H](C)CO)C(=O)c2cc(-c3cccc(C#N)c3)cnc2O[C@@H]1CN(C)Cc1ccc(F)cc1	none (no result: TROY NFkB inh, HSP90 inh, TWEAK-Fn14 inh)
CCNC(=O)C[C@@H]1CC[C@@H]2[C@H](COc3ccc(NC(=O)Nc4ccccc4C)cc3C(=O)N2C)O1	none (no result: TROY NFkB inh, HSP90 inh, TWEAK-Fn14 inh)
COc1ccc2cc(C(=O)NCc3ccccc3)c(=Nc3ccc(C(=O)O)cc3)oc2c1	TWEAK-Fn14 inh 59
COc1ccc(-c2nc3ccccc3c(C(=O)Nc3ccc(S(=O)(=O)Nc4cc(C)on4)cc3)c2C)cc1	TWEAK-Fn14 inh 51 (no result: LGR2 antag)
CCOC(=O)C(CCCOc1ccccc1)C(=O)OCC	TWEAK-Fn14 inh 63 (no result: TROY NFkB inh, LGR2 antag)
CN(C)CCCNC1=CC(=O)OC12CCCCC2	TWEAK-Fn14 inh 90 (no result: TROY NFkB inh, LGR2 antag)
O=C(NC[C@@H]1N[C@@H](CO)[C@H]1c1ccc(C2=CCCCC2)cc1)c1ccccc1	none (no result: TROY NFkB inh, HSP90 inh, TWEAK-Fn14 inh)
COc1ccccc1NS(=O)(=O)c1ccc2oc(SCc3ccc(C#N)cc3)nc2c1	TWEAK-Fn14 inh 58
C[C@H]1CCCCO[C@@H](CN(C)CC2CCCCC2)[C@@H](C)CN([C@@H](C)CO)C(=O)c2cc(NC(=O)NC3CCCCC3)ccc2O1	none (no result: TROY NFkB inh, HSP90 inh, TWEAK-Fn14 inh)
COc1cccc(C(=O)Nc2ccc3c(c2)OC[C@@H](C)N(C(C)=O)C[C@H](C)[C@H](OC)CN(C)C3=O)c1	none (no result: TROY NFkB inh, HSP90 inh, TWEAK-Fn14 inh)

From PubChem
